# Screening data: PubChem, National Center for Advancing Translational Sciences (NCATS)
# Sampled rows, rich in hits. Any-hit rate of the full collection: about 7.5%.
# SMN2 splice enh = SMN2 splice variant enhancement; HEK293 SMN2-luciferase splicing reporter, luminescence, 30-36 h; Potency, µM (series often up to 46.1 µM), inactives show at the highest dose activity change, positive = activation, usual class: activators; 210,000 tested, 2.8% active; AID 1458; also: % of control where 0% means no effect; nearly all actives have a fitted effect of over 55% in size
#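 qHTS luciferase splicing reporter: luminescence rises when SMN2 exon 7 is included in transfected HEK293 cells. Compound exposure lasted 30-36 h at 37C, with 4.5 mM final sodium butyrate as control, followed by a ONE-Glo read.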
# ELG1 genotoxic = induces genotoxicity in HEK293T cells with luciferase-tagged ELG1; 330,000 tested, 1.3% active; AID 504466; Potency, µM (series often up to 46 µM), for inactives: top-dose activity change, positive = activation, most hits filed as activators; HEK293T ELG1-luciferase reporter, luminescence, 16 h; also: % of control where 0% means no effect; nearly all actives have a fitted effect of over 60% in size
#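 Screening used a luciferase reporter fused to human ELG1 in HEK293T cells. Luminescence was read on a CCD plate imager after 16 hr exposure and 30 min ONE-Glo incubation.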
# KinaseGlo FLuc = blocks Kinase-Glo luciferase, a counter-screen artifact | Q27757 | Potency, µM (highest dose often 38.3 µM), without a hit: at the top dose activity change, negative = inhibition, actives largely listed as inhibitors | AID 1379 | 200,000 tested, 0.28% active | Kinase-Glo luciferase, ATP luminescence, 8 min; also: % is scaled to controls: 0 for no effect and ±100 for the full control effect; nearly all actives have a fitted effect of over 60% in size
#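 Light output from Kinase-Glo luciferase with luciferin and 10 uM ATP in 50 mM imidazole pH 7.2, KCl, MgCl2, Tween 20, BSA; compound pin-delivered, 8-min ambient incubation, then luminescence read.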
# Rab9 promoter act = Rab9 promoter activation; Huh7 Rab9 promoter-luciferase reporter, luminescence, 24 h; 320,000 tested, 2.8% active; Potency, µM (top dose mostly 9.22 µM), for the others: at the highest dose activation, negative = inhibition, usual class: activators; AID 485297; also: % of control where 0% means no effect; nearly all actives have a fitted effect of over 60% in size
#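 Luciferase signal after 10 min detection reagent at ambient indicates Rab9 promoter upregulation; stably transfected Huh7 cells were treated 24 h with compound in DMSO at 37 °C, 5% CO2.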
# NPC1 promoter act = activators of NPC1 promoter | Huh7 NPC1 promoter luciferase reporter, 24 h | Potency, µM (highest dose often 9.22 µM), without a hit: top-dose activation, hits mostly activators | 320,000 tested, 2.4% active | AID 485313; also: % of control where 0% means no effect; nearly all actives have a fitted effect of over 60% in size
#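 Cells: Huh7 expressing luciferase under the NPC1 promoter, 1500/well. Seeded 2 h, compound added, incubated 24 h at 37 °C. Luciferase reagent, 10 min ambient, then luminescence.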
# FLuc counter = inhibits or activates purified firefly luciferase, miR-21 counter-screen; P08659; purified FLuc, Km substrates, luminescence inhibition; Potency, µM (doses to about 57.5 µM), for inactives: at the highest dose activity change, negative = inhibition, hits mostly inhibitors; 360,000 tested, 6.9% active;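 also: plate controls were vehicle for no effect and reference inhibitor for full effect; nearly all actives have a fitted effect of over 55% in size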
# Target sequence (P08659 whole entry, looked up): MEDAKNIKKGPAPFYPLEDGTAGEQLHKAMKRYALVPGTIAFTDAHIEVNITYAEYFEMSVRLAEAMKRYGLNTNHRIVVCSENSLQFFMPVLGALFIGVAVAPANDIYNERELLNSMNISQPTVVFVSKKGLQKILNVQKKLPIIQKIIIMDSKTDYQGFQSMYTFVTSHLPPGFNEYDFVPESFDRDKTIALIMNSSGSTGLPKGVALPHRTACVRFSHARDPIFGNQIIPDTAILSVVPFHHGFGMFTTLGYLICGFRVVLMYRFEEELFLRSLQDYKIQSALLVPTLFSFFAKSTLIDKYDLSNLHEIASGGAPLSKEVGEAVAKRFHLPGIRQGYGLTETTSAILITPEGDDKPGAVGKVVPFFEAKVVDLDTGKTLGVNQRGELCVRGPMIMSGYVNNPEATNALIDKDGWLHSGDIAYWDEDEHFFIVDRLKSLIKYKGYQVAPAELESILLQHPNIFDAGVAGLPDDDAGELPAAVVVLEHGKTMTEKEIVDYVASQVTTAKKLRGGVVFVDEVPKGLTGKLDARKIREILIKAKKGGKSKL
#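 Biochemical qHTS of compounds, final roughly 60 µM downward over six points, against 10 nM purified firefly luciferase using Km concentrations of substrates (10 uM D-luciferin, 10 uM ATP) in Tris acetate pH 7.5 buffer; luminescence output.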
# Numbers without * were called inactive; ? = inconclusive; nt = no result shown; [ ] = dose if it differs, or a comment. Calls follow the shape of the dose curve; as a rule, active = well fitted curve in the direction sought with a large enough effect; inconclusive = small, poorly fitted or top-dose-only effect, or another doubt; inactive = no such curve, though single readings can be large; an effect the other way counts as inactive or inconclusive. Potency is read from the fitted curve at half-maximal effect.
SMILES,SMN2 splice enh,ELG1 genotoxic,KinaseGlo FLuc,Rab9 promoter act,NPC1 promoter act,FLuc counter
O=C(NNc1nc2ccccc2s1)Nc1ccc(F)cc1,nt,?,nt,3.2µM*,4µM*,?
CCN1C(=O)/C(=C/C=C2/SCCN2C)SC1=S,?,?,-18%,0.45µM*,0.45µM*,0.85µM*
CCOC(=O)CNC(=O)O[C@@H]1C(=O)c2cc(OC)ccc2O[C@H]1c1ccc(OC)c(Br)c1,11%,nt,3%,nt,nt,nt
O=C(OCc1cc(=O)n2nc(C3CC3)sc2n1)c1cccc(NC(=O)c2ccccc2Cl)c1,nt,nt,nt,nt,nt,-15%
COc1cc(C(=O)N/N=C/c2ccc3c(c2)c2ccccc2n3C)ccc1O,nt,-9%,nt,0%,-15%,11µM*
CN(C)N=Nc1ccc(-c2cn(Cc3ccccc3)cn2)cc1,nt,?,nt,?,2.8µM*,19µM*
Cc1cc(C)cc(NC(=O)c2ccc(CNc3c(N4CCOCC4)c(=O)c3=O)cc2)c1,-9%,1%,0%,5%,-2%,-19%
CCc1cccc(NC(=O)CCn2nc(C)cc2C)c1,nt,nt,nt,nt,nt,3%
COC(=O)c1cc(NC(=O)Cn2ncc3c2-c2ccccc2OC3)cc(C(=O)OC)c1,-7%,nt,nt,nt,nt,2%
CCCCOc1ccc2c(c1)C(=O)c1cc(O)ccc1-2,nt,?,0%,3.2µM*,?,27µM*
O=C(Cn1c(=O)c2cccn2c2ccccc21)NCc1ccccc1F,nt,nt,nt,nt,nt,-20%
COc1cc(C(C)=O)ccc1OCC(=O)OCC(=O)c1cc(C)n(CC2CCCO2)c1C (stereo unspecified),nt,2%,nt,-5%,0%,?
COc1ccc(CCNC(=S)N2CCC(C(=O)c3ccc(F)cc3)CC2)cc1OC,-65%,-8%,-5%,-24%,-18%,-5%
CS(=O)(=O)c1cccc(C(=O)OCC(=O)c2ccc3c(c2)OCCO3)c1,nt,4%,nt,10%,0%,1.7µM*
Cc1cccc(-c2nsc(SCC(=O)Nc3nccs3)n2)c1,17%,11%,-2%,18%,4%,-15%
CCOc1cc(/C=N/Nc2nn3cnnc3c3ccccc23)ccc1O,nt,8%,nt,18%,25%,5.4µM*
CC1=C(c2ccc(F)cc2)[N+](=O)C(C)(C)N1[O-],nt,-1%,-1%,-2%,-5%,27µM*
COc1cc(C)ccc1OCCCOc1c(Cl)cccc1Cl,-27%,1%,-1%,-1%,-1%,-14%
Cc1ccc(CO)cc1Nc1ncnc2onc(-c3ccc(F)cc3)c12,-13%,nt,nt,nt,nt,-5%
COc1ccc(Nc2nc(N)nc(CSC(=S)N3CCOCC3)n2)cc1,?,?,-1%,?,?,?
CC(C)(C)c1nc(NC(=O)Nc2ccccc2)sc1Br,-3%,-5%,0%,?,28%,19µM*
O=C(O)c1cc([N+](=O)[O-])ccc1N1CCCCC1,-1%,0%,8%,1%,-1%,-1%
COc1ccccc1/C=N/Nc1nncc2ccccc12,10µM*,?,-21%,3.5µM*,?,9.5µM*
CCc1ccc(-n2c(C)cc(/C=N/NC(=O)c3ccncc3)c2C)cc1,-15%,-11%,-1%,-1%,4%,12µM*
COc1cccc(C(=O)Nc2ccc(F)cc2F)c1,13µM*,?,-14%,?,?,?
O=S(=O)(Nc1cccc(-c2ccc(N3CCOCC3)nn2)c1)c1cc(Cl)ccc1Cl,nt,?,nt,?,19%,7.6µM*
COC(=O)c1cccc(NC(=O)c2cccc(OC)c2)c1,?,nt,?,nt,nt,12µM*
